{
  "source": "PubChem BioAssay (NCATS)",
  "note": "Results filed as inconclusive are left out. Entries that show only a call come without a potency. The source made the active and inactive calls. The call rests on the fitted dose curve; in most records, active means well fitted inhibition curve with a large enough effect; inconclusive means small, poorly fitted or top-dose-only effect; inactive means flat fitted curve, though single readings scatter. Potency means the concentration at half of the fitted maximal effect.",
  "data": [
    {"target": "Voltage-gated inwardly rectifying potassium channel KCNH2 (Homo sapiens) (UniProt Q12809)", "sequence (Q12809 whole entry, looked up)": "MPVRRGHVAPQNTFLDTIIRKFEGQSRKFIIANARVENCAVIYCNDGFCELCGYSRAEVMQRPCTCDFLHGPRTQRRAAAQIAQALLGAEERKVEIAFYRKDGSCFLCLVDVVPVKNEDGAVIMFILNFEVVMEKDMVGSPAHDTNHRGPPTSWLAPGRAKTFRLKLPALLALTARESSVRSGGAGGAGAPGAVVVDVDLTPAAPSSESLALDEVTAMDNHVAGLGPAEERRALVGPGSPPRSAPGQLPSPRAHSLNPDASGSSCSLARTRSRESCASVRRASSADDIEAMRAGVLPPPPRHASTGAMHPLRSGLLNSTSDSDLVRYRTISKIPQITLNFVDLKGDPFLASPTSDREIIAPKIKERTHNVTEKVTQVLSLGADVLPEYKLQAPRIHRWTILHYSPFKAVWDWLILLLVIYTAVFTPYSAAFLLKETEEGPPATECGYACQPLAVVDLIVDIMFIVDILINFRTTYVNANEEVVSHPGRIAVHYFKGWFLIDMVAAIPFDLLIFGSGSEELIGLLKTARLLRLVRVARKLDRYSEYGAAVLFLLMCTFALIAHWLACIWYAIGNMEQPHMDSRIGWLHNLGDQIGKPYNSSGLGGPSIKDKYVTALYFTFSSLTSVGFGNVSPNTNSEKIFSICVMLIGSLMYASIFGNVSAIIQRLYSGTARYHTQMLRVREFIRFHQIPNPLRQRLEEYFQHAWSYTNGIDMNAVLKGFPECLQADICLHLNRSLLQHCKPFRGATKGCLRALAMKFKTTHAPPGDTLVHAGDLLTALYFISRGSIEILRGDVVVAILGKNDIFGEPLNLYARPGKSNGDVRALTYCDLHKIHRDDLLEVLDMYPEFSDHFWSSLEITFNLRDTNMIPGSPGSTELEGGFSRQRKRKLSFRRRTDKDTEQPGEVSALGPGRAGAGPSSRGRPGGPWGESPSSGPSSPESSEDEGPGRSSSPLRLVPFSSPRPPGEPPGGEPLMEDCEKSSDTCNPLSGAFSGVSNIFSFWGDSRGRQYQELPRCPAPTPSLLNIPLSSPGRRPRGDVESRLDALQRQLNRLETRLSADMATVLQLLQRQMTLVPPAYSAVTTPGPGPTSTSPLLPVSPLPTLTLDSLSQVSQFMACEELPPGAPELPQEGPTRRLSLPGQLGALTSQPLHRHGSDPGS", "assay": "qHTS Assay for Small Molecule Inhibitors of the Human hERG Channel Activity (AID 588834);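 further: lower thallium flux fluorescence means stronger hERG block; nearly all actives have a fitted effect of over 50% in size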", "settings": "U2OS BacMam hERG, FluxOR thallium flux fluorescence; series mostly up to 46.1 µM", "in_short": "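Measured: FluxOR fluorescence after thallium stimulation in U2OS cells transduced with hERG by baculovirus. Compounds pre-incubated around 10 min; medium Opti-MEM with 2% FCS. AC50 from Hill equation.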", "values": [
      {"compound": "CCOC(=O)C(C#N)=C(c1ccccc1)c1ccccc1", "Potency": "inactive"},
      {"compound": "N[C@H](C(=O)O)[C@@H](O)c1ccc(O)c(O)c1", "Potency": "inactive"},
      {"compound": "O=C(Nc1ccc([N+](=O)[O-])cc1)Nc1ccc([N+](=O)[O-])cc1", "Potency": "14.1 µM (active)"},
      {"compound": "CCN(CC)CCOC(=O)C1(c2ccccc2)CCCC1", "Potency": "inactive"},
      {"compound": "O=C(O)CCc1nc2ccccc2[nH]1", "Potency": "inactive"},
      {"compound": "Cn1c(=O)c2[nH]c(Br)nc2n(C)c1=O", "Potency": "inactive"},
      {"compound": "O=C1C(O)=C(O)C(=O)C(O)=C1O", "Potency": "inactive"},
      {"compound": "CCC(C(=O)OCCOCCN(CC)CC)c1ccccc1", "note": "(stereo unspecified)", "Potency": "inactive"},
      {"compound": "CCN1/C(=C/C=C/c2sc3ccccc3[n+]2CC)Sc2ccccc21", "Potency": "1.41 µM (active)"},
      {"compound": "CC(=O)O[C@]1(C(C)=O)CC[C@H]2[C@@H]3C=C(Cl)C4=CC(=O)CC[C@]4(C)[C@H]3CC[C@@]21C", "Potency": "inactive"},
      {"compound": "Cc1ncc(CO)c(C=O)c1O", "Potency": "inactive"},
      {"compound": "Nc1nc(Cl)nc2c1ncn2[C@@H]1O[C@H](CO)[C@@H](O)[C@@H]1F", "Potency": "inactive"},
      {"compound": "OC1C(O)C(O)C(O)C(O)C1O", "note": "(stereo unspecified)", "Potency": "inactive"},
      {"compound": "CC1CCc2c(N3CCC(O)CC3)c(F)cc3c(=O)c(C(=O)O)cn1c23", "note": "(stereo unspecified)", "Potency": "inactive"},
      {"compound": "CCCN(CCc1cccs1)[C@H]1CCc2c(O)cccc2C1", "Potency": "1 µM (active)"},
      {"compound": "C[C@]12CCC(=O)C=C1C=C[C@@H]1[C@@H]2CC[C@@]2(C)[C@H]1CC[C@@]21CCC(=O)O1", "Potency": "inactive"},
      {"compound": "CCOC(=O)[C@H](CCc1ccccc1)N[C@@H](C)C(=O)N1[C@H](C(=O)O)C[C@@H]2CCC[C@@H]21", "Potency": "inactive"},
      {"compound": "COc1cc(C(=S)N2CCOCC2)ccc1O", "Potency": "inactive"},
      {"compound": "O=C(O)Cc1csc(-c2ccc(Cl)cc2)n1", "Potency": "inactive"},
      {"compound": "CC(=O)O[C@]1(C(C)=O)CC[C@H]2[C@@H]3C=C(C)C4=CC(=O)CC[C@]4(C)[C@H]3CC[C@@]21C", "Potency": "inactive"},
      {"compound": "Cc1cccc(C)c1NC(=O)c1ccccc1C(=O)O", "Potency": "inactive"},
      {"compound": "Cc1cccc(C)c1NC(=O)CN1CCCC1", "Potency": "inactive"},
      {"compound": "COc1cc(C(=O)N2CCCCCCC2)cc(OC)c1OC", "Potency": "inactive"},
      {"compound": "CC(C)(Cc1c[nH]c2ccccc12)NCC(O)COc1ccccc1C#N", "note": "(stereo unspecified)", "Potency": "2.82 µM (active)"},
      {"compound": "CCN1CCN(C(=O)N[C@@H](C(=O)N[C@@H]2C(=O)N3C(C(=O)O)=C(CSc4nnnn4C)CS[C@H]23)c2ccc(O)cc2)C(=O)C1=O", "Potency": "inactive"},
      {"compound": "O=C1OC(CN2CCOCC2)CN1/N=C/c1ccc([N+](=O)[O-])o1", "note": "(stereo unspecified)", "Potency": "inactive"},
      {"compound": "CCc1nn(CCCN2CCN(c3cccc(Cl)c3)CC2)c(=O)n1CCOc1ccccc1", "Potency": "1 µM (active)"},
      {"compound": "O=C1C(=O)c2ccccc2C(O)=C1C1CCC(c2ccc(Cl)cc2)CC1", "note": "(stereo unspecified)", "Potency": "inactive"},
      {"compound": "O=C(Oc1cccc2cccnc12)c1ccccc1", "Potency": "inactive"},
      {"compound": "COc1ccc(CCN(C)CCCN2CCc3cc(OC)c(OC)cc3CC2=O)cc1OC", "Potency": "7.94 µM (active)"},
      {"compound": "COc1cc(C)nc(-n2nc(C)cc2OC)n1", "Potency": "inactive"},
      {"compound": "CC(=O)Nc1ccc(S(=O)(=O)Nc2ccc([N+](=O)[O-])cc2)cc1", "Potency": "inactive"},
      {"compound": "CC(C)[C@@H]1CC[C@@H](C)CC1=O", "Potency": "inactive"},
      {"compound": "CC(C)Cn1cnc2c1c(=O)n(C)c(=O)n2C", "Potency": "inactive"},
      {"compound": "COc1cc(O)c(C(=O)c2ccccc2)cc1S(=O)(=O)O", "Potency": "inactive"},
      {"compound": "CCc1cc(Cl)c(OC)c(C(=O)NC[C@@H]2CCCN2CC)c1O", "Potency": "2.82 µM (active)"}
    ]}
  ]
}
